Bioassay records as filed in PubChem.
The list is not random: actives were taken first. Their share in the collection is about 3.8%.
MBNL1-CUG inh = inhibitors of human MBNL1 binding to CUG repeat RNA | Potency, µM (top dose mostly 57.5 µM), inactives show top-dose activity change, negative = inhibition, actives largely listed as inhibitors | Q9NR56 | actives 0.036% (n = 280,000) | AID 2675 | TR-FRET MBNL1-His/biotin-(CUG)12 binding, 665/545 ratio; active = well fitted inhibition curve with a large enough effect in the signal ratio, with a control signal flat, not every such curve was filed as active; inconclusive = small, poorly fitted or top-dose-only effect, or effect the other way, or a change in a side signal; inactive = no such curve, though single readings can be large or run the other way; the % refers to the signal ratio; note: potency is the fitted concentration of half-maximal effect; % is set by controls: 0 for no effect and ±100 for the full control effect
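Inhibition of protein-RNA binding appears as loss of TR-FRET between terbium anti-His antibody on MBNL1-His and streptavidin-XL665 on biotin-(CUG)12. Activity is normalized to buffer-only and uninhibited-complex controls.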
PLK1 PBD block = inhibitors of human PLK1 polo-box domain binding | Plk1 PBD binding of FITC phosphopeptide, fluorescence polarization | P53350 | AID 720504 | Potency, µM, inactives show max response, negative = inhibition, usual class: inhibitors | actives 2.8% (n = 360,000); note: potency is the fitted concentration of half-maximal effect; series mostly up to about 57 µM; % is set by controls: 0 for no effect and ±100 for the full control effect; nearly all actives have a fitted effect of over 65% in size
CBFb RUNX1 block = blocks binding between human CBF-beta and RUNX1. Q01196+Q13951. AlphaScreen CBFb-His/RUNX1-biotin binding, biochemical. Potency, µM (top dose mostly 59.8 µM), inactives show at the top dose activity, negative = inhibition, actives largely listed as inhibitors. 230,000 tested, under 10 active; note: % of control where 0% means no effect
Target sequence (Q01196 whole entry, looked up): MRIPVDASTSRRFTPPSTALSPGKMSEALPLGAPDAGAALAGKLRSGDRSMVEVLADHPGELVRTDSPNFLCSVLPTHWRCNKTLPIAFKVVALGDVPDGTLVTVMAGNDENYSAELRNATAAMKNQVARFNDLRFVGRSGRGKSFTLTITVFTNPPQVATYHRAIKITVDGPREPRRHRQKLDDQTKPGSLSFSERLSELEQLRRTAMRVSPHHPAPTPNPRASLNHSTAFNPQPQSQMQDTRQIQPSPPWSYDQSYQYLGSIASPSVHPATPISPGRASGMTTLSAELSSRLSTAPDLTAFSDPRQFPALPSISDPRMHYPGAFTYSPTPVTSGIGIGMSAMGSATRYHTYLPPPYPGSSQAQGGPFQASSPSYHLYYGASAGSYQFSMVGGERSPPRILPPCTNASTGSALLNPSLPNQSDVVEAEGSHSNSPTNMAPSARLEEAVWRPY
Target sequence (Q13951 whole entry, looked up): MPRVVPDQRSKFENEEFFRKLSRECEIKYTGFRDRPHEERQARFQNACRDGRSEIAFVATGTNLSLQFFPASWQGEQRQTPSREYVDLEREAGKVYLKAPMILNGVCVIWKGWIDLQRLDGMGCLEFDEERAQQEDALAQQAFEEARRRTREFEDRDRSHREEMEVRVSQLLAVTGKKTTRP
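His-tagged CBF-beta and biotinylated RUNX1 (30 nM each) were premixed 20 min at room temperature, exposed to compound for 15 min, then given nickel-chelate and streptavidin AlphaScreen beads (50 ng each). After 90 min, AlphaScreen signal was read.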
hERG WT inh = KCNH2 (human, wildtype) channel inhibition; Q12809; U2OS, BacMam KCNH2, thallium flux FluxOr; stronger effect = lower value; activity change, % at 1.84 µM; actives 0.37% (n = 340,000);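 active = maximum activity change below -70%; inconclusive = maximum activity change between -70% and -50%; inactive = maximum activity change above -50%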; note: % is set by controls: 0 for no effect and ±100 for the full control effect
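U2OS cells were transduced with wild-type KCNH2 virus (2.03 x 10^8 / mL) for 4 h at room temperature, then cultured overnight at 37 C. Thallium flux was read with FluxOr dye. Rate constants were normalized to DMSO controls.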
KCNH2 3.1 inh = inhibitors of human KCNH2 3.1 potassium channel isoform. activity change, % (tested at about 1.8 µM). U2OS KCNH2 3.1, thallium flux FluxOr; stronger effect = lower value. actives 0.95% (n = 340,000);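 active = maximum activity change below -70%; inconclusive = maximum activity change from -70% to -50%; inactive = maximum activity change above -50%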;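 note: thallium influx rate constant from kinetic fluorescence after stimulation buffer; % is set by controls: 0 for no effect and ±100 for the full control effect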
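Kinetic fluorescence (2 min after stimulation buffer) measures Tl+ influx through KCNH2 3.1 expressed by viral transduction in U2OS cells; the rate constant is normalized against DMSO controls serving as positive and negative references.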
VDR inh = blocks the human vitamin D receptor. P11473. VDR-SRC2-3 peptide fluorescence polarization, 2 h. Potency, µM, for inactives: max response, negative = inhibition, actives largely listed as inhibitors. actives 0.93% (n = 400,000). AID 504847; note: potency is the fitted concentration of half-maximal effect; % is set by controls: 0 for no effect and ±100 for the full control effect
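Inhibition of the VDR/SRC2-3 peptide interaction is quantified by fluorescence polarization. Compounds (23 nl, pintool) incubate with the reagents for 2 hours at ambient room temperature.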
* marks the source's active call; other numbers are inactive results; ? = inconclusive; nt = no result given. Unless noted, calls come from the whole dose curve; as a rule, active = well fitted curve in the direction sought with a large enough effect; inconclusive = small, poorly fitted or top-dose-only effect, or another doubt; inactive = no such curve, though single readings can be large; an effect the other way counts as inactive or inconclusive.

SMILES	MBNL1-CUG inh	PLK1 PBD block	CBFb RUNX1 block	hERG WT inh	KCNH2 3.1 inh	VDR inh
CC(C)Sc1nc2c(c(=O)[nH]c(=O)n2C)n1CC(O)COc1ccccc1 (stereo unspecified)	-6.3%	23.8µM*	-1.6%	-1.1	3.8	3.4%
Cc1ccc(NC(=O)CN2C(=O)S/C(=C\c3ccc(-c4cccc(C(=O)O)c4C)o3)C2=O)cc1C	6.7%	18.9µM*	11.1%	-4.8	-3.6	-19.3%
Cc1ccc(-c2cn(-c3ccccc3)c(=S)[nH]2)cc1C	-3.9%	29.9µM*	nt	-0.9	3.8	-14.1%
COCCNc1ncnc2ccc(-c3ccoc3)cc12	nt	nt	nt	nt	nt	39.8µM*
O=C(Nc1ccc(Cl)cc1)Nc1ccccc1CC[N+](=O)[O-]	nt	3.36µM*	20.9%	-4.7	0.0	?
CCCc1nn2c(=O)cc(COc3ccc(NC(=O)c4ccco4)cc3)nc2s1	4.1%	21.2µM*	nt	2.9	-2.1	-24.9%
COc1ccccc1NC(=O)CN(C)S(=O)(=O)c1cccc2cccnc12	1.1%	-11.7%	nt	3.2	-5.4	0.8%
CCOCCCNC(=O)NC(C)c1c(-n2cccc2)sc2c1CCN(CC)C2 (stereo unspecified)	nt	nt	nt	nt	nt	14.9%
COc1cc(O)c2c(c1)C(=O)c1cc(C)cc(O)c1C2=O	nt	nt	nt	nt	nt	22.4µM*
COCCn1c(=O)[nH]c2cc(C(=O)N3CCN(c4cc(C)ccc4C)CC3)ccc2c1=O	-6.5%	-1.4%	nt	-2.6	-80.4*	-18.8%
N#Cc1c(-c2cccc(Br)c2)cc(-c2ccco2)[nH]c1=O	21.5%	13.4µM*	-20.0%	-10.6	9.3	3.5%
CC(C)(C)OC(=O)N1CCC(c2c(C(=O)Nc3ccc4c(c3)OCCO4)cnn2-c2ccccc2)CC1	nt	nt	nt	nt	nt	15.5%
O=c1oc2cc(O)ccc2cc1-c1nc2c(s1)CCc1ccccc1-2	?	3.77µM*	?	-157.3*	-31.8	-15.9%
CC1CC(=O)c2c(cc3c(-c4c(O)cc(O)c5c(O)c6c(cc45)OC(C)CC6=O)c(O)cc(O)c3c2O)O1 (stereo unspecified)	?	26.7µM*	?	5.3	8.0	?
Cc1c(NC(=O)CSc2ccc3c(c2)OCCO3)c(=O)n(-c2ccccc2)n1C	-11.7%	26.7µM*	2.6%	-1.4	-0.5	-7.7%
CCOc1ccccc1CNC(=O)c1cc(-c2ccc(Cl)s2)nc2ccccc12	nt	nt	nt	nt	nt	6.2%
CCc1ccccc1NC(=O)CCS(=O)(=O)c1ccc(Br)cc1	-2.5%	-8.3%	nt	-3.6	-7.9	-10.3%
COc1ccc(CCN(C)CCCN2CC(c3ccccc3)CC2=O)cc1OC (stereo unspecified)	-16.7%	?	5.5%	5.4	-88.2*	-14.8%
Cc1ccccc1C1=C/C(=C(\SS/C(C(=O)c2ccc(OCC(=O)O)c(Cl)c2Cl)=C2\C=C(c3ccccc3C)SS2)C(=O)c2ccc(OCC(=O)O)c(Cl)c2Cl)SS1	nt	16.8µM*	nt	-5.4	2.3	39.8µM*
CC(=O)c1ccc(NC(=S)NCCc2ccc(S(N)(=O)=O)cc2)cc1	nt	-19.5%	2.3%	0.8	3.2	-0.8%
Cc1cc(Cl)ccc1NS(=O)(=O)c1ccc2c(c1)CCN2S(C)(=O)=O	nt	nt	nt	nt	nt	13.9%
O=C(O)CCC1CCCC1	nt	nt	0.6%	nt	nt	2.2%
CC(=O)N1CCN(C(=S)c2cccc([N+](=O)[O-])c2)CC1	?	-25.6%	1.5%	-1.0	-9.5	-15.4%
COc1ccc(NC(=O)c2oc3c(c2C)-c2nn(Cc4ccccc4Cl)cc2CC3)cc1OC	nt	nt	nt	nt	nt	2.0%
CCOC(=O)c1c(C)oc2c1c(C=NCCC(=O)O)c(O)c1ccccc12	?	-26.9%	-5.2%	nt	7.7	-12.1%
SMILES	MBNL1-CUG inh	PLK1 PBD block	CBFb RUNX1 block	hERG WT inh	KCNH2 3.1 inh	VDR inh
O=C1NN(c2ccccc2)C(=O)/C1=C/c1cccs1	nt	nt	-4.3%	nt	nt	nt
CCCOc1ccc(/C=C2\SC(=S)N(CC3CCCO3)C2=O)cc1 (stereo unspecified)	5.2%	-18.3%	-1.7%	9.8	-1.6	-14.0%
COc1ccc(CN2C(=O)c3cccnc3C2=O)cc1S(=O)(=O)N(C)c1cccc(C)c1	?	23.8µM*	nt	5.3	-1.0	-6.3%
CCOC1(/N=C(\C)NS(=O)(=O)c2ccc(Cl)cc2)C(C)=CC(=O)C=C1C	-15.0%	-13.5%	13.0%	17.1	-98.6*	-3.6%
C=CCN=c1scc(-c2ccco2)n1/N=C/c1ccc(O)c(O)c1O	3.8%	7.52µM*	?	-2.5	2.4	-12.0%
CCN(CC)CCOC(=O)C(c1ccccc1)C1CCCCC1 (stereo unspecified)	nt	-10.5%	9.6%	37.1	4.0	15.9%
c1ccc(N2CCN(c3nc(NCc4ccco4)c4ccccc4n3)CC2)cc1	-3.1%	-2.3%	-6.8%	-80.7*	-103.7*	7.4%
Cn1cnc2c(=O)oc3ccc(S(=O)(=O)N4CCN(c5cccc(Cl)c5)CC4)cc3c21	nt	nt	nt	nt	nt	19.9%
NS(=O)(=O)c1cccc(C(=O)NC2CCSc3ccccc32)c1 (stereo unspecified)	-4.3%	-0.7%	nt	-3.3	1.1	2.9%
Cc1nc(-c2ccccn2)nc(SCC(=O)N2CCOCC2)c1Cl	-8.0%	23.8µM*	13.7%	-26.1	3.5	-8.4%
O=C(Nc1cccc2ccccc12)/C(=C/c1cccc([N+](=O)[O-])c1)NC(=O)c1cccs1	10.6%	-4.4%	1.6%	-14.6	-89.2*	-8.4%
Cc1ccc(-n2c3nc(=O)[nH]c(=O)c-3cc3c(C)nn(-c4ccccc4)c32)c(C)c1	?	?	-2.9%	-151.3*	-148.8*	4.3%
COc1ccc(Cl)cc1C(=O)C1CCCN(Cc2cnc(N3CCOCC3)s2)C1 (stereo unspecified)	-6.1%	13.4µM*	1.5%	24.7	-11.4	?
COc1ccc2cc(C(N)=O)c(=Nc3ccccc3)oc2c1	0.0%	-7.5%	-6.3%	-0.9	nt	-6.0%
CCc1ccc(CN2CCC(n3nccc3NC(=O)c3ccccc3C)CC2)cc1	-5.7%	-10.1%	nt	-3.6	-101.0*	42.0%
COc1ccc(C(CC(=O)Nc2cc(OC)c(OC)c(OC)c2)N2Cc3ccccc3C2=O)cc1 (stereo unspecified)	nt	nt	nt	nt	nt	-1.1%
Fc1cccc(NC(=S)NNc2ccccc2)c1	-0.8%	?	nt	-1.8	-1.7	39.8µM*
CCOc1ccccc1C=C1SC(=S)N(CC)C1=O	nt	3.9%	nt	5.2	-3.2	-9.2%
CNCC[C@@H](Oc1ccc(C(F)(F)F)cc1)c1ccccc1	nt	-12.2%	3.3%	nt	-91.5*	-26.9%
CC1(CCc2ccccc2)NC(=O)N(CC(=O)O)C1=O (stereo unspecified)	-6.1%	23.8µM*	7.0%	-3.6	6.5	?
